From ChEMBL document CHEMBL3988442, “University of Dundee, Small-Polar-MMV Screening Library” (2021)
Hit rate of the full screen: of about 53,000 compounds, about 900 (1.7%) showed an effect of 50% or more. The sample as a whole holds a higher share of strong results than the screen did.

System: Mycobacterium tuberculosis
Experiment: Cornell - Phenotypic assay to identify agents that inhibit growth of Mycobacterium tuberculosis
Assay type: functional
Parameters: scale not given: direction of the effect not stated beside the values
Settings: 10 mM as filed; unlikely as a test dose

| Structure (SMILES) | Percent Effect [%] |
| --- | --- |
| CCC(CN1CCCC1)n1cncc1-c1cnn(Cc2ccccc2)c1.Cl (centres undefined) | 36.43 |
| Cc1cc2nccc(C3CCN(C(=O)c4ccccc4F)CC3)n2n1 | 6.226 |
| OCCCN(CCn1cncn1)c1ccccc1 | -44.33 |
| COC(=O)C(CCSC)NC(=O)Cc1c(C)nn(-c2ccccc2)c1C (centres undefined) | 87.19 |
| Cc1nonc1NC(=O)CCn1cc(Br)ccc1=O | 6.093 |
| CC(Cc1ccco1)NS(=O)(=O)N1CCCCCC1 (centres undefined) | 68.78 |
| O=C1CN(C(=O)C2CN(c3ccccc3)CCO2)CCN1 (centres undefined) | 14.68 |
| CC(C)CCN1N=C(C(=O)N2CCCCCC2)S(=O)(=O)c2ccccc21 | 8.314 |
| NC(=O)CSCC(=O)NCC1CCCC1 | -10.13 |
| CCn1nc(C)c2nc(C)nc(NCCc3ccc(C)cc3)c21 | 87.9 |
| O=C(O)C(F)(F)F.O=C(O)C(F)(F)F.O=C(O)C(F)(F)F.c1cc(CNCC2OCCc3cn(CC4CCOCC4)nc32)ccn1 (centres undefined) | -7.498 |
| COc1cc(C2CC(=O)Oc3cc(C)[nH]c(=O)c32)ccc1O (centres undefined) | 15.79 |
| CC(NC(=O)N1CCN(c2cccs2)CC1)c1ccncc1 (centres undefined) | 62.51 |
| O=C(NC1CC1)C1(Cc2ccccc2-c2ccncc2)CCOCC1 | -4.384 |
| COc1cccc(CC(=O)N2CCCC2c2nc(C)c(F)c(O)n2)c1 (centres undefined) | -107.1 |
| O=C(C[S+]([O-])Cc1csc(C2CCCC2)n1)NC1CCCC1 (centres undefined) | 8.301 |
| Oc1nc(N2CCOCC2)nc2c1CCN(Cc1cccc(F)c1)CC2 | -50.2 |
| Cc1cc(C)c2[nH]c(=O)c(CN3CCCC4(C3)CN(C)C(=O)O4)cc2c1 (centres undefined) | 65.13 |
| COc1ccccc1OC1CCN(c2nccc(N)n2)CC1 | -15.16 |
| CC(=O)c1nn(-c2ccccc2Cl)c(C)c1C(C)=O | 14.3 |
| CNC(=O)[C@@H]1CN(C(=O)COC)C[C@H]1c1ccnc(N2CCCC2)n1 | 50.96 |
| COCc1cccc(NCc2cccnc2)c1 | -54.85 |

| Structure (SMILES) | Percent Effect [%] |
| --- | --- |
| CNC(=O)c1coc(-c2csc(C)n2)c1 | 11.85 |
| CCN1CCN(C(=O)NCc2cccnc2-n2cccn2)CC1 | -23.25 |
| CNC(=O)c1cc2ccccc2n1C | -0.05075 |
| Cc1nc(N(C)C)nc(C)c1NS(=O)(=O)c1ccc(OC(F)(F)F)cc1 | 21.9 |
| Cc1cccc(CNC(Cc2ccsc2)c2nc(C)c(C)s2)n1.Cl (centres undefined) | 47.96 |
| COc1cccc(C(=O)Nc2n[nH]c(C3CCCO3)n2)c1 (centres undefined) | 12.47 |
| COCC1CN(Cc2ccccn2)Cc2cn(C)nc21.O=C(O)C(F)(F)F.O=C(O)C(F)(F)F.O=C(O)C(F)(F)F (centres undefined) | 31.55 |
| COc1cccc(NC(=O)N2CC[C@@H]3CN(C)S(=O)(=O)[C@@H]3CC2)c1 | -43.46 |
| Cc1cc(NCCSc2nccn2C)n2nc(C)c(C)c2n1 | 27.83 |
| c1ccc(-c2nc(CCNCc3ccncc3)co2)cc1 | -12.86 |
| CCSCC(C)NCc1nc(-c2cccnc2)no1 (centres undefined) | -14.24 |
| CC(C)=CCCC(C)(O)c1cc(C(N)=O)no1 (centres undefined) | 37.88 |
| CCNc1nnc(CCn2nc(C)c(Br)c2C)s1 | 29.93 |
| O=C(c1cn(-c2ccccc2C(F)(F)F)nn1)N1CCSCC1 | 17.85 |
| c1ccc(Cc2nc(CNC3CCOC4(CCOCC4)C3)no2)cc1 (centres undefined) | 8.637 |
| CCN(CC)c1nc(Nc2cccc(C(C)O)c2)nc2ccccc12 (centres undefined) | 104.6 |
| CC(C)c1noc(CCNC(=O)N2CCN(c3cccs3)CC2)n1 | 4.976 |
| Cc1cnc(NS(=O)(=O)c2ccccc2)s1 | 18.01 |
| c1ccc(-c2cc(CN3C[C@@H]4CC[C@H](C3)N(CC3CCC3)C4)on2)cc1 | 96.75 |
| Cc1cc(N2CCOCC2)ccc1NC(C)c1nc(C(C)(C)C)no1 (centres undefined) | 76.4 |
| Cc1nc(NC(=O)c2c(-n3cnnn3)sc3c2CCCC3)sc1C | 19.43 |
| Cc1noc(C)c1C(C)NC(=O)N1CCN(c2cccs2)CC1 (centres undefined) | 32.97 |

| Structure (SMILES) | Percent Effect [%] |
| --- | --- |
| COCCC(C)NC(=O)c1cc(Br)c2c(c1)OCCO2 (centres undefined) | 13.03 |
| O=C(C1=CCCC1)N1C[C@@H]2COC[C@]2(COCc2ccncc2)C1 | -20.46 |
| N[C@@H]1CCC[C@@H](Oc2ccc(F)cc2Oc2ccccc2)[C@@H]1O | -14.7 |
| Cn1ncnc1NCc1ccc(Cl)cc1 | -4.993 |
| CC(=O)Nc1nc(C2CCN(CC(N)=O)CC2)cs1 | 1.083 |
| COc1cccc(Nc2nc(N3CCCC3)nc3c2CNCC3)c1.Cl | 17.23 |
| COc1ccccc1OCC(=O)NS(=O)(=O)c1ccccc1Br | 29.83 |
| Cc1cnn(C2CN(Cc3nc(C(C)(C)C)no3)C2)c1 | -9.455 |
| Cc1ccc(C2CN(Cc3cccc4[nH]ccc34)CCO2)nc1 (centres undefined) | -22.89 |
| NC(=O)C1CCCN1Cc1cccc(NC(=O)c2ccc(Cl)cc2F)c1 (centres undefined) | -4.35 |
| COCCNc1cc(-c2ccccc2C(N)=O)c2cc[nH]c2n1 | 26.26 |
| Cc1csc(CNc2nc3c(s2)c(C)nn3C)n1 | 21.44 |
| COc1ccc2c(c1)CN(c1nc(C)cc(C)n1)CC2 | 63.12 |
| Cc1nn(C)c2c(=O)n(CC(=O)NCCC(C)C)ccc12 | 2.416 |
| CCN1CCCC(NC(=O)CCn2c(C(F)F)cc3cccnc32)C1 (centres undefined) | 6.84 |
| CN1CCN(c2cc(N3CCCC3CO)ncn2)Cc2ccccc21 (centres undefined) | -16.34 |
| Cc1cc(C)cc(OCCCn2nc3ccccn3c2=O)c1 | 34.72 |
| CC(C)(C)Oc1ccc(NCC(=O)NCc2ccco2)cc1 | 108 |
| CC(CNC(=O)Nc1ccc(C#N)cc1)N1CCc2ccccc21 (centres undefined) | 62.86 |
| CS(=O)(=O)N1CCCC12CCCN(S(=O)(=O)c1ccc(F)cc1)C2 (centres undefined) | -19.89 |
